The list is not random: actives were taken first. Their share in the collection is about 3.6%.
Pf apPOL block: Pf-apPOL inhibitors, biochemical, fluorescence; Plasmodium falciparum apicoplast DNA polymerase (apPOL); Recombinant Pf-apPOL, molecular beacon fluorescence, 1.5 h; inhibition, % at 10 µM; 210,000 compounds, 0.25% hits
mHTT CaM bind: mutant huntingtin-calmodulin interaction inhibitors – biochemical, AlphaScreen, primary screen; 190,000 compounds, 3.6% hits; AID 1671202, 2021; AlphaScreen His-mHTT/GST-CaM binding, luminescence; inhibition, % at 15 µM;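 also: 0% = both proteins with DMSO and 100% = one protein alone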
Numbers without * were called inactive; / = no result given. Rule as the data show it: active = inhibition above about 50%; inactive = the rest.

SMILES	Pf apPOL block	mHTT CaM bind
O=C(Nc1ccc2c(c1)OCO2)C1CN(S(=O)(=O)C2CC2)CC12CCCCC2 (stereo not drawn)	1	73*
OCCOC1CCCc2oc(-c3ccccc3)c(C#CC3(O)CCCCC3)c21 (stereo not drawn)	-8	30
Cc1cc2ccccc2n1CCCNC(=O)c1cc(-c2ccco2)on1	-2	23
Cc1ccc(C(C)C)c(OCCCn2c(CO)nc3ccccc32)c1	-6	65*
COc1cc(-c2c(C#N)c(N)nc3sc(C(N)=O)c(N)c23)cc(OC)c1OC	-5	65*
CCC(C)NC(=O)c1cnn2c(C)c(Cc3ccc(Cl)cc3)c(C)nc12 (stereo not drawn)	5	26
O=C(Nc1ccc2oc(-c3ccccc3Cl)nc2c1)c1ncn[nH]1	58*	77*
O=C(Nc1cccc2c1CCCC2)C1CCC(CNS(=O)(=O)c2cccs2)CC1 (stereo not drawn)	5	33
Cc1ccc(C(=O)Nc2ccc3c(c2)Sc2ncccc2C(=O)N3C)cc1C	-1	19
CC(=O)c1ccc(N2CC(C)OC(C)C2)c([N+](=O)[O-])c1 (stereo not drawn)	-8	/
COc1cccc(C(=O)Nc2c3c(nn2-c2cccc(C)c2)CSC3)c1	-80	53*
COc1cc(-c2cc(OC)c3c(C)oc(C)c3c(=O)c2)ccc1O	-3	35
COc1ccc(S(=O)(=O)NCc2cc(C)oc2C)cc1F	-8	-15
COc1ccc(C2=NN(C(=O)c3ccccc3Cl)C(c3cccc([N+](=O)[O-])c3)C2)cc1 (stereo not drawn)	14	31
COc1ccc(CN([C@H](CO)CC(C)C)S(=O)(=O)N(Cc2ccccc2)[C@H](CO)CC(C)C)cc1	-1	98*
CS(=O)(=O)C(C#N)=Cc1c(-c2ccccc2)nc2n1CCS2	-9	/
O=C(c1ccccc1)N1CCN(c2ncnc3c2cnn3Cc2ccc(Cl)cc2Cl)CC1	-2	1
CCc1ccc(NC(=O)Cc2c[nH]c3ncccc23)cc1	-4	-5
COc1ccccc1/C=C/C=C1/N=C(c2cc(Br)ccc2OC)OC1=O	-5	12
COc1ccc(CNCc2cc3c(cc2[N+](=O)[O-])OCO3)cc1	-9	9
CCOc1ccc(N=C(C)C2=C(O)c3ccccc3C2=O)cc1	-8	5
CN(CC(=O)Nc1cccc(Cl)c1)S(=O)(=O)c1ccc2[nH]c3c(c2c1)CCCC3	-1	55*
CCOc1ccccc1NS(=O)(=O)c1ccc2[nH]c3c(c2c1)CCCCC3	-1	26
Cc1c(C(=O)NCc2ccccn2)oc2ccc(S(=O)(=O)N3CCCCC3)cc12	-10	58*
CCCC(=O)NC(c1ccccc1OC)c1cc(Cl)c2cccnc2c1O (stereo not drawn)	-12	51*
SMILES	Pf apPOL block	mHTT CaM bind
O=C1NN(c2ccc(Cl)c(Cl)c2)C(=O)/C1=C/c1ccc(-c2ccc3c(c2)C(=O)OC3)o1	3	68*
Cc1ccc(C(=O)Nc2ccc(N3CCN(c4ccccc4)C3=O)nc2)cc1C	6	0
c1coc(CNc2ccc3c(c2)OCO3)c1	2	71*
O=[N+]([O-])c1ccc(/C=C/C=Nc2ccccc2O)cc1	-2	83*
CCc1ccc(NC(=O)Cn2ncnc2Sc2nc3c(c(=O)n(C)c(=O)n3C)n2C)cc1	-3	48
CN(C)c1cc(C(=O)NC2CC2)nc2ccnn12	-10	10
Cc1ccc(C(=O)Nc2ccc3c(c2)OCO3)cc1	0	47
O=C(Nc1cccnc1)c1ccc2nc(N3C(=O)c4ccccc4C3=O)sc2c1	-11	2
Cc1ccc(O)c(C2NC(=O)c3c(sc(C)c3C)N2)c1 (stereo not drawn)	-6	72*
Cc1ccnc(Nc2nc(-c3ccc4c(c3)OCO4)cs2)c1	-1	56*
Fc1cccc(F)c1CSc1nnc(-c2ccco2)n1-c1ccccc1	1	6
O=C1CSC(c2ccc(Br)cc2)N1Cc1ccco1 (stereo not drawn)	-1	1
Cc1ccc(Cc2c(C)nc3c(C(=O)NCCC(C)C)c[nH]n3c2=O)cc1	-8	14
CC(C)NC(=O)C1Oc2ccccc2NC1=O (stereo not drawn)	-8	0
CCCCOc1ccc(CNC(=O)C2CCCN(C(=O)c3ccccc3F)C2)cc1 (stereo not drawn)	-6	36
CCC1(C)Oc2ccccc2C2CC(c3ccccc3)=NN21 (stereo not drawn)	0	44
COc1cc(C(CCN2CCN(c3ccccc3)CC2)c2c(OC)cc(OC)c3c(C)cc(=O)oc23)cc(OC)c1OC (stereo not drawn)	-9	94*
CCCCNC(=O)CC1CCN(C(=O)c2ccccc2)CC1	-1	-17
O=C(Nc1ccc(F)c(F)c1)c1ccc(F)c(S(=O)(=O)NCc2ccco2)c1	-21	0
COc1cccc2cc(C(=O)Nc3sc(-c4ccccc4)cc3C(N)=O)oc12	0	-36
O=C(NCCC1CCN(C(=O)c2ccc(F)cc2)CC1)c1ccc2c(c1)OCO2	-2	5
Cn1ccc2c(N3CCCCCC3)cc3c(c21)C1CCC3C1 (stereo not drawn)	-3	63*
COc1ccc(Cl)cc1C(=O)Nc1cc(C)nn1CCO	2	-8
O=C(NCCn1nc(-c2ccccc2)ccc1=O)c1ccc(-n2cccc2)cc1	-6	63*
O=C1OCCN1C(=O)[C@H]1[C@H](c2ccc(F)cc2)C(c2cccc(Cl)c2)=NN1c1ccccc1	1	19
SMILES	Pf apPOL block	mHTT CaM bind
CCn1ccc2sc(C)c(C(=O)N3CCCCC3)c2c1=O	0	8
COc1ccc(NC(=O)N2CC3CC2CC3NC(=O)c2cccs2)cc1F (stereo not drawn)	0	1
CCOc1ccccc1NC(=O)c1c(NCc2ccccn2)sc2c1CCC(C)C2 (stereo not drawn)	-17	20
COc1ccc(CNCc2ccc(C)cc2C)c(OC)c1	-2	-2
Cc1cccc(CNC(=O)c2cc(NC(=O)C(C)C)cc3nc(C)ccc23)c1	-1	21
c1ccc(CNc2nc(-c3ccccn3)cs2)cc1	-2	100*
O=C(NC(=S)Nc1ccc(C23CC4CC(CC(O)(C4)C2)C3)cc1)C12CC3CC(CC(C3)C1)C2	1	-2
O=c1c2ccccc2c(-c2ccc(F)cc2)nn1-c1cc(N2CCOCC2)ccc1[N+](=O)[O-]	0	35
O=C(NCCCn1ccnc1)C(=O)Nc1ccc2c(c1)OCCO2	-2	-3
CCCS(=O)(=O)Nc1cccn2nc(C3CCC3)nc12	1	3
COc1ccc(C2Nc3c(OC)ccc(Cl)c3C3C=CCC32)cc1[N+](=O)[O-] (stereo not drawn)	0	62*
OCc1nc2ccccc2n1Cc1ccccc1	1	0
O=C(Nc1ccc(Cl)c(Cl)c1)c1cc(S(=O)(=O)NC2CCCCC2)ccc1F	-4	78*
N#Cc1c(NC(=O)/C=C/C(=O)O)sc2c1CCC2	/	-1
CCOC(=O)NC(=S)N1CCSCC1	2	/
COc1ccccc1NC(NC(=O)c1ccccc1C)C(Cl)(Cl)Cl (stereo not drawn)	-5	8

Assay outcomes from PubChem.
